# Results as given in the supplement of paper PMC6607015.
# Where a name gives a salt, the structure may show the parent alone.
# System: A431
# Assay: whole-cell filipin (free cholesterol) integrated intensity, Z-score; higher = more cholesterol staining
# Details: compound concentration in added solution (µM; 5 µl added to 20 µl cells): 10; 18 h
# Procedure, shortened: (§1)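 HeLa MZ or A431 cells were plated at 3,500 per well in 20 µl over 5 µl of 10 µM compound solution in duplicate 384-well imaging plates and fixed in 4% PFA after 18 h. Staining used the 6C4 anti-LBPA antibody, filipin, propidium iodide and CellTracker green, with four 20× images captured per well. MetaXpress segmentation measured integrated LBPA or filipin intensity per cell, across the whole cell or inside LBPA endosomes, and AcuityXpress normalised these into Z-scores.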
row,SMILES,whole-cell filipin (z-score)
1,CN(Cc1cnc2nc(N)nc(N)c2n1)c1ccc(C(=O)N[C@@H](CCC(=O)O)C(=O)O)cc1 [Methotrexate],0.354
2,O=C1Cc2cc(CCN3CCN(c4nsc5ccccc45)CC3)c(Cl)cc2N1 [Ziprasidone  Hydrochloride],0.285
3,CCc1ccc(CCOc2ccc(CC3SC(=O)NC3=O)cc2)nc1 (configuration not stated) [Pioglitazone],-0.697
4,COC(=O)Nc1nc2cc([S+]([O-])c3ccccc3)ccc2[nH]1 (configuration not stated) [Oxfendazol],-0.236

# System: HeLa MZ
# Assay: as above
# Details: compound concentration in added solution (µM; 5 µl added to 20 µl cells): 10; 18 h
# Procedure, shortened: as §1
row,SMILES,whole-cell filipin (z-score)
1,CCN(CC)C(=S)SSC(=S)N(CC)CC [Disulfiram],0.0194
2,c1ccc2c(c1)CCCc1cc(NCCN3CCOCC3)nnc1-2,-0.162
3,CC(C)OC(=O)C(C)(C)Oc1ccc(C(=O)c2ccc(Cl)cc2)cc1 [Fenofibrate],-0.246
4,CC(C)n1c(/C=C/C(O)CC(O)CC(=O)O)c(-c2ccc(F)cc2)c2ccccc21 (configuration not stated) [Fluvastatin sodium salt],-0.754
5,CC(=O)N(CC(C)C(=O)O)c1c(I)cc(I)c(N)c1I (configuration not stated) [Iocetamic acid],0.178
6,CCOC(=O)[N-]c1c[n+](N2CCOCC2)no1 [Molsidomine],-0.136
7,CCn1cc(C(=O)O)c(=O)c2cnc(N3CCNCC3)nc21 [Pipemidic acid],0.338
8,Nc1cc(N2CCCCC2)nc(N)[n+]1[O-] [Minoxidil],0.345
9,COc1cc2ncnc(Nc3ccc(F)c(Cl)c3)c2cc1OCCCN1CCOCC1 [Gefitinib],0.788
10,CS(=O)(=O)c1ccc([C@@H](O)[C@@H](CF)NC(=O)C(Cl)Cl)cc1 [Florfenicol],-0.36
11,COc1cc(C)c(/C=C/C(C)=C/C=C/C(C)=C/C(=O)O)c(C)c1C [Acitretin],0.218
12,C=C(NC(=O)C(=C)NC(=O)c1csc(C2=N[C@@H]3c4csc(n4)[C@H]4NC(=O)c5csc(n5)[C@H]([C@](C)(O)[C@@H](C)O)NC(=O)[C@H]5CSC(=N5)/C(=C/C)NC(=O)[C@H]([C@@H](C)O)NC(=O)c5csc(n5)[C@]3(CC2)NC(=O)[C@H](C)NC(=O)C(=C)NC(=O)[C@H](C)NC(=O)[C@H]([C@@H](C)CC)N[C@@H]2C=Cc3c([C@H](C)O)cc(nc3[C@H]2O)C(=O)O[C@@H]4C)n1)C(N)=O [Thiostrepton],-0.786
13,C1CCC(C(CC2CCCCN2)C2CCCCC2)CC1 (configuration not stated) [Perhexiline maleate],0.438
14,Cc1cc(C(=O)NNCc2ccccc2)no1 [Isocarboxazid],-0.63
15,CO[C@H]1/C=C/O[C@@]2(C)Oc3c(C)c(O)c4c(O)c(c(/C=N/N5CCN(C6CCCC6)CC5)c(O)c4c3C2=O)NC(=O)/C(C)=C\C=C\[C@H](C)[C@H](O)[C@@H](C)[C@@H](O)[C@@H](C)[C@H](OC(C)=O)[C@@H]1C [Rifapentine],-0.401
16,CN(C)CC/C=C1/c2ccccc2COc2ccc(CC(=O)O)cc21 [Olopatadine hydrochloride],0.861
17,CCc1c2c(nc3ccc(OC(=O)N4CCC(N5CCCCC5)CC4)cc13)-c1cc3c(c(=O)n1C2)COC(=O)[C@]3(O)CC [Irinotecan Hydrochloride],3.96
18,CCc1cccc(CC)c1NC(=O)CN(CC(=O)O)CC(=O)O [Etifenin],-0.697
19,Fc1ccc([C@@H]2CCNC[C@H]2COc2ccc3c(c2)OCO3)cc1 [Paroxetine Hydrochloride],-0.28
20,COc1ccc([C@@H]2CC(=O)c3c(O)cc(O[C@@H]4O[C@H](CO[C@@H]5O[C@@H](C)[C@H](O)[C@@H](O)[C@H]5O)[C@@H](O)[C@H](O)[C@H]4O)cc3O2)cc1O [Hesperidin],-0.779
21,CC(C)(C)CC(C)(C)c1ccc(OCCOCC[N+](C)(C)Cc2ccccc2)cc1 [Benzethonium chloride],-0.53
22,Nc1ccc(S(=O)(=O)NC(=O)c2ccccc2)cc1 [Sulfabenzamide],-0.0901
23,Cc1ccc(C)c(OCCCC(C)(C)C(=O)O)c1 [Gemfibrozil],-0.706
24,CC(=O)CC(c1ccc([N+](=O)[O-])cc1)c1c(O)c2ccccc2oc1=O (configuration not stated) [Acenocoumarol],-0.387
25,O=C1NCCN1CCN1CCC(c2cn(-c3ccc(F)cc3)c3ccc(Cl)cc23)CC1 [Sertindole],-0.48
26,CN[C@H]1CC[C@@H](c2ccc(Cl)c(Cl)c2)c2ccccc21 [Sertraline],0.938
27,CC(NCCC(c1ccccc1)c1ccccc1)c1ccccc1 (configuration not stated) [Fendiline hydrochloride],0.948
28,O=C1Cc2cc(CCN3CCN(c4nsc5ccccc45)CC3)c(Cl)cc2N1 [Ziprasidone  Hydrochloride],0.974
